# Screening data: PubChem BioAssay, National Center for Advancing Translational Sciences (NCATS)
# The sample as a whole holds a higher share of hits than the screen did.
# Shiga inhibitor: Shiga toxin inhibition; 9.2% of 290,000 active; AID 2315; inhibition, % at 38.7 µM; Vero cells, Shiga toxin protein synthesis inhibition reporter; in the data active means inhibition mostly above about 28%, no sharp cut-off; inactive means mostly below about 43%; further: 0% is about no effect
# MARV entry inh: Marburg virus entry inhibition | Marburg virus pseudotyped entry inhibition, cell reporter | Potency, µM (titrated, usually from 37.8 µM), without a hit: at the top dose activity change, negative = inhibition, most hits filed as inhibitors | 1.8% of 300,000 active | AID 540276; calls by dose curve; tested in HEK293 cells; further: potency means the concentration at half of the fitted maximal effect; on the % scale 0 is the no-effect control and ±100 the full control effect
# CHX counter: counter-screen hit for Shiga toxin inhibitors, cycloheximide. cell reporter, cycloheximide protein synthesis inhibition counterscreen. max response, %. 12% of 300,000 active. AID 2314; in the data active means max response mostly above about 13%, no sharp cut-off; inactive means mostly below about 14%; further: read at 38.3 µM for the half of the compounds with a filed dose; 0% is about no effect
# Lassa entry inh: blocks Lassa virus binding to or entry into cells | Lassa virus pseudotype entry inhibition, cell reporter | Potency, µM (top dose mostly 37.9 µM), without a hit: at the highest dose activity change, negative = inhibition, usual class: inhibitors | 1.2% of 300,000 active | AID 540256; calls by dose curve; tested in HEK293 cells; further: potency means the concentration at half of the fitted maximal effect; on the % scale 0 is the no-effect control and ±100 the full control effect; nearly all actives have a fitted effect of over 50% in size
# AMA1 RON2 block: inhibitors of Plasmodium falciparum AMA1-RON2 interaction; AlphaScreen AMA1-biotinylated RON2 peptide binding; Potency, µM (titrated, usually from 58.2 µM), without a hit: at the highest dose activity change, negative = inhibition, hits mostly inhibitors; 0.2% of 360,000 active; AID 720542; active means well fitted inhibition curve with a large enough effect; inconclusive means small, poorly fitted or top-dose-only effect; inactive means no such curve, though single readings can be large or run the other way;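 further: potency means the concentration at half of the fitted maximal effect; 0% = vehicle wells and -100% = peptide control; nearly all actives have a fitted effect of over 45% in size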
#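 AMA1 (3D7) with his tag at 25 nM final met compounds first, then biotinylated RON2 peptide at 25 nM; detection used donor plus acceptor beads, 10 µg/mL apiece, read by AlphaScreen after 30 min at room temperature.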
# * hit, by the source's call; ? = inconclusive; / = no result given; ! = not confirmed by another sample; [ ] = dose if it differs, or a comment.
SMILES,Shiga inhibitor,MARV entry inh,CHX counter,Lassa entry inh,AMA1 RON2 block
O=C(c1ccc(N2CCCCC2)c([N+](=O)[O-])c1)N1CCOCC1,-13.6,18.8%,-2.6,-4.4%,-0.4%
COC(=O)c1cc2sc(C)cc2n1CC(=O)Nc1ccc(C)cc1Cl,/,-23.3%[46.1 µM],/,/,/
NC(C(=O)O)C(c1ccccc1)C(F)F (stereo not given),14.0,/,3.6,/,27.3%
N#Cc1cnc2cc(-c3ccccc3)nn2c1N,29.2,?,17.8*,6.6%,14.4%
COCc1nnc(NC(=O)c2cccc(NC(=O)c3ccccc3)c2)s1,2.9,?,-2.5,-6.0%,8.6%
COCCN(CCOC)Cc1c(O)ccc2c1O/C(=C\c1ccco1)C2=O,3.0,-3.8%[46.1 µM],-0.5,-17.3%[46.1 µM],-21.2%
Cc1cccn2cc(-c3ccc(F)cc3)cc12,16.8,-10.5%,-1.8,?,2.4%
OC(c1ccc(-c2ccccc2)cc1)c1ncc(-c2ccccc2F)[nH]1 (stereo not given),/,/,/,/,-14.6%
CC(C)(C)c1ccc(C(=O)NCC(=O)N2CCCCCC2)cc1,72.4,-8.5%,2.0,-1.1%,0.2%
O=C(NCCCCCCNC(=O)ON=C1CCCCC1)ON=C1CCCCC1,27.2*!,/,27.4*!,/,/
COc1ccc(Nc2nccc(-c3ccc([N+](=O)[O-])cc3)n2)cc1,3.2,?,-0.4,-27.8%[46.1 µM],-14.1%
CC(C)=C1CCC(C)CC1=NNC(N)=S (stereo not given),/,-12.8%,/,?,28.4%
CC(C)OC(=O)Nc1ccc2c(c1)N(C(=O)N1CCN(C)CC1)c1ccccc1CC2,15.9,?,29.8*,?,-1.7%
O=C(NCc1ccc2c(c1)OCO2)Nc1ccc(F)cc1,44.5*,/,36.8*,/,5.3%
O=C(Cc1cccs1)Nc1nc(-c2ccccc2)cs1,28.6,?,9.9,1.64µM*,?
CC(=O)C1=NOC(CNc2ncc(C(F)(F)F)cc2Cl)C1 (stereo not given),80.6,7.2%[46.1 µM],17.2*,-1.7%[46.1 µM],7.4%
CCc1nnc2c(N3CCN(c4cccc(C)c4)C(C)C3)nc3ccccc3n12 (stereo not given),/,/,/,-20.2%[46.1 µM],/
CCOC(=O)N1CCN(C(=O)COC(=O)c2ccccc2NCCO)CC1,/,3.8%,/,-26.2%,0.0%
CCOC(=O)COc1ccc2c3c(c(=O)oc2c1C)CCC3,26.6,-1.1%,14.8*,1.7%,-10.4%
CC(=O)Nc1ccc(NC(=O)c2cc(C)nn2-c2ccccc2)cc1,0.2,-20.0%,-1.7,-7.3%,-1.9%
Cc1cc(C)c(O)c(-c2cc(C(=O)Nc3cccnc3)[nH]n2)c1,98.0*,?,29.5*,25.4%,66.7%
CCCCc1ccc(NC(=S)N2CCN(c3ncccn3)CC2)cc1,-15.2,-24.4%[46.1 µM],-0.4,?,3.3%
Cc1ccc(CSc2nnc([C@@H](N)C(C)C)o2)cc1,/,-1.7%[46.1 µM],/,-0.6%[46.1 µM],/
CCCNC(=O)C(Cc1ccc(C(F)(F)P(=O)(OCC)OCC)cc1)NC(=O)c1ccc(C#N)cc1 (stereo not given),/,/,/,/,8.5%
O=c1oc2c(-c3ccc([N+](=O)[O-])cc3)cc(O)cc2s1,6.2,-14.4%[46.1 µM],14.8*,?,14.5%
SMILES,Shiga inhibitor,MARV entry inh,CHX counter,Lassa entry inh,AMA1 RON2 block
COc1ccc(/C=N/NC(=O)c2cccnc2)cc1,121.0*,/,31.5*,/,-2.7%
COc1ccc2c(C)nc(N/C(N)=N/S(=O)(=O)c3ccc(C)cc3)nc2c1,-7.0,?,-1.5,?,0.3%
CC(C)(C)c1ccc(-c2noc(CCC(=O)N3CCOCC3)n2)cc1,38.5,?,26.1*,?,-13.8%
COc1ccccc1CCc1nnc(CCC(=O)N(C)Cc2cccc3cnccc23)o1,85.6*,-10.6%[46.1 µM],45.1*,9.0%[46.1 µM],11.3%
CC(=O)c1ccc(NC(=O)CN2CCCC2)cc1,27.5*,?,27.1*,23.1%[46.1 µM],-17.1%
O=C(C1CC(=O)N(C2CCCCC2)C1)N1CCC2(CC1)OCCO2 (stereo not given),31.6,8.6%,13.4*,9.1%,6.1%
S=C(Nc1ccc(CN2CCCCC2)cc1)Nc1cccc(Cl)c1Cl,-9.8,11.2µM*,1.2,?,-14.0%
COc1ccccc1NC(=S)NNC(=O)c1nn(C)c(C)c1Cl,30.1,2.3%,34.0*,21.3%,-9.0%
CCOC(=O)Nc1cccnc1Sc1ccc(Cl)cc1,/,-12.3%[46.1 µM],/,20.0%[46.1 µM],-4.0%
CC1(C)NC(=O)N(CCCCOc2ccc3ccccc3c2Cl)C1=O,88.4*,?,54.4*,?,-14.2%
COc1ccc(/C=C2\COc3ccccc3C2=O)cc1OC,65.3*,?,45.3*,?,?
O=C(Cn1nnc2c(cnn2-c2ccc(F)cc2)c1=O)OC1CCCCC1,64.2,0.6%[46.1 µM],27.5*,16.6%,-23.7%
CC(C)c1ccc(/C=C/C(=O)O)cc1,-0.7,7.1%[46.1 µM],4.5,6.9%,-11.7%
O=C(Nc1ccc(-c2nc3ccccc3[nH]2)cc1)c1ccc2c(c1)OCO2,20.6,?,28.3*,-18.5%,?
COCCn1c(C)cc(C(=O)CSc2n[nH]c(N)n2)c1C,-0.6,3.7%,13.4*,5.7%,5.8%
Cc1nn(Cc2c(F)c(F)c(F)c(F)c2F)c(C)c1NC(=O)c1ccc(COc2ccccc2Cl)cc1,5.8,2.2%,5.6,-6.6%,-2.0%
Cc1ccsc1C1Nc2ccccc2-c2nc3ccccc3n21 (stereo not given),132.3*,?,76.1*,-9.2%,4.3%
COC(=O)c1ccc(-c2noc(CN(C)CCC3CCCCO3)n2)cc1 (stereo not given),31.3,8.5%[46.1 µM],16.1*,-23.2%[46.1 µM],-8.8%
O=C(Nc1ccc(N2CCOCC2)c(Cl)c1)c1ccc([N+](=O)[O-])o1,17.0,/,18.9*,/,-9.1%
Cc1cc2ccccn2c1C(=O)Nc1cccc(Cl)c1,74.9*,?,53.4*,6.3%,-0.4%
Cn1c(SCC(=O)Nc2cccc(S(=O)(=O)NC3=NCCCCC3)c2)nnc1-c1ccccc1,4.3,/,-2.3,/,9.4%
COc1ccc(Br)cc1/C=N/n1c(COc2ccccc2)n[nH]c1=S,-3.8,/,-1.9,/,23.2%
Cc1ccc(S(=O)(=O)N2CCCCC2)cc1NC(=O)CSc1nc(N)cc(=O)[nH]1,/,/,/,/,-2.9%
O=C(O)c1ccc(N/N=C/C=C/c2ccccc2[N+](=O)[O-])cc1,52.1*,2.8%,44.7*,?,?
Cc1cccc(N(Cc2ccccc2)C(=O)CSC(C)C(=O)Nc2cc(C)on2)c1 (stereo not given),/,?,/,?,-2.7%
SMILES,Shiga inhibitor,MARV entry inh,CHX counter,Lassa entry inh,AMA1 RON2 block
COc1cc(OC)cc(C(=O)NCCCN2CCN(CCCNC(=O)c3cc(OC)cc(OC)c3)CC2)c1,20.5,-5.1%,-4.2,-8.2%,8.1%
CN(C)S(=O)(=O)c1ccc(N2CCCC2)c(C(=O)Nc2nc3ccccc3s2)c1,47.5*,?,14.1,7.5%,-0.7%
CC1CC(c2ccccc2)=Nc2ccccc2N1 (stereo not given),53.8*,2.8%,45.8*,-0.6%,-2.5%
CC(=O)Nc1ccc(C(=O)OCCc2ccccc2)cc1,64.4*,2.0%[46.1 µM],41.8*,14.1%[46.1 µM],-4.6%
O=NN(CC(=O)NN=CC=Cc1ccccc1)CC(=O)NN=CC=Cc1ccccc1,/,/,/,/,93.8%
Nc1nc(N)nc(-c2ccccn2)n1,-7.5,14.9%,1.1,5.4%,?
CC1CCCCN1C(=O)COc1ccc(F)cc1 (stereo not given),25.7,-5.5%,11.0,10.2%,-1.1%
CC1(C)NC(=O)N(CCOCCOc2ccc3ccccc3c2Br)C1=O,44.4,19.7%,36.8*,20.3%,-4.5%
CC(C)c1ccc(/C=C(\NC(=O)c2ccccc2)C(=O)NCCN2CCOCC2)cc1,-23.3,/,-1.1,/,/
CC(C)(C)NC(=O)CSc1nc2ccc(NC(=O)CSc3nnnn3Cc3ccccc3)cc2s1,-3.0,8.91µM*,-3.1,?,41.4%
CCCC[C@@H]1CC2=C(C(=O)OC(C)(C)O2)[C@@H](c2ccc(Cl)cc2)O1,/,/,/,/,-1.4%
